In the supplement of paper PMC10981050:
Several values for one entry are separate records, joined by “and”; a condition that tells them apart may be missing. Identical values can stand only once. Counter-ions that a name gives are not always drawn.

How the values were obtained:
Experiment in all cases: cell viability relative to vehicle control; higher = less cytotoxic
Settings in all cases: 10 µM
K562 = system: K562
Procedure, shortened: (§1)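 Mutant clones made by CRISPR editing and their isogenic wild-type counterparts, from four leukaemia lines, were exposed to a single 10 µM dose of each library compound for 48 h. The supernatant was then removed and CellTiter-Glo luminescence was read. Viability was reported as percent of the on-plate vehicle control.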

MARIMO = system: MARIMO
Procedure, shortened: as §1

MOLM14 = system: MOLM14
Procedure, shortened: as §1

OCI-AML2 = system: OCI-AML2
Procedure, shortened: as §1

SMILES | cell viability (K562; SRSF2 genotype: SRSF2 P95H/wt) | cell viability (K562; SRSF2 genotype: SRSF2 wt/wt) | cell viability (MARIMO; SRSF2 genotype: SRSF2 P95H/wt) | cell viability (MARIMO; SRSF2 genotype: SRSF2 wt/wt) | cell viability (MOLM14; SRSF2 genotype: SRSF2 P95H/wt) | cell viability (MOLM14; SRSF2 genotype: SRSF2 wt/wt) | cell viability (OCI-AML2; SRSF2 genotype: P95H/wt) | cell viability (OCI-AML2; SRSF2 genotype: wt/wt)
COc1ccc([C@@H]2OC[C@H]3[C@@H]2CO[C@@H]3c2ccc3c(c2)OCO3)cc1OC [Fargesin] | 87.8% and 91.3% | 92.7% | 84.8% | 86% | 97.2% | 94.5% | 88.6% | 80.4%
NC1(Cc2ccc(Cl)cc2)CCN(c2ncnc3[nH]ccc23)CC1 | 55.4% and 60.1% | 50.8% | 36.5% | 35.1% | 17.7% | 17% | 35.3% | 30.9%
COc1c(C)c2c(c(O)c1C/C=C(\C)CCC(=O)OCCN1CCOCC1)C(=O)OC2 [Mycophenolate mofetil (CellCept)] | 50.6% and 48.7% | 45.1% | 45.4% | 43.6% | 9.99% | 2.92% | 13.5% | 12.2%
C=C1/C(=C\C=C2/CCC[C@]3(C)[C@@H]([C@H](C)CCCC(C)(C)O)CC[C@@H]23)C[C@@H](O)C[C@@H]1O [Calcitriol (Rocaltrol)] | 81.2% and 89.8% | 88.2% | 66.9% | 66.5% | 65.4% | 62.6% | 64.9% | 76.3%
CC(C)OC(=O)[C@H](C)N[P@](=O)(OC[C@H]1O[C@@H](n2ccc(=O)[nH]c2=O)[C@](C)(F)[C@@H]1O)Oc1ccccc1 [Sofosbuvir(PSI-7977)] | 103% and 102% | 95.8% | 98.3% | 111% | 102% | 107% | 94% | 107%
CC(C)OC(=O)OCOP(=O)(CO[C@H](C)Cn1cnc2c(N)ncnc21)OCOC(=O)OC(C)C [Tenofovir Disoproxil Fumarate] | 92.9% and 94.9% | 82.2% | 79.8% | 79.2% | 34.7% | 28.4% | 14.3% | 22.9%
O=C(Oc1cccc(F)c1OC(=O)c1cccc(O)c1)c1cccc(O)c1 | 92.4% and 99.5% | 94.9% | 68.8% | 88.4% | 78.4% | 80.3% | 92.6% | 82.4%
O=c1cc(N2CCOCC2)oc2c(-c3ccccc3)cccc12 | 76.7% and 86.9% | 91.8% | 66.6% | 64.8% | 51.5% | 45.6% | 47.5% | 49.4%
S=C(N/N=C1/CCCc2cccnc21)N1CCN(c2ccccn2)CC1 | 16.2% and 6.78% | 26.6% | 28% | 25.2% | 22.1% | 13.9% | 22.8% | 30.5%
CCC[C@H](NC(=O)[C@@H]1[C@H]2CCC[C@H]2CN1C(=O)[C@@H](NC(=O)[C@@H](NC(=O)c1cnccn1)C1CCCCC1)C(C)(C)C)C(=O)C(=O)NC1CC1 [Telaprevir (VX-950)] | 87.5% and 92% | 80.2% | 68.6% | 86.1% | 89.5% | 99.2% | 85.9% | 98.7%
COc1ccc(C2CC(=O)c3c(O)cc(OC4OC(COC5OC(C)C(O)C(O)C5O)C(O)C(O)C4O)cc3O2)cc1OC (centres undefined) [Methyl-Hesperidin] | 96.9% and 106% | 97.8% | 107% | 114% | 108% | 107% | 107% | 104%
O=C(O)CCCC[C@@H]1SC[C@@H]2NC(=O)N[C@@H]21 [Biotin (Vitamin B7)] | 101% and 100% | 96.3% | 104% | 103% | 102% | 108% | 102% | 99.2%
CC(=O)O[C@@]12CO[C@@H]1C[C@H](O)[C@@]1(C)C(=O)[C@H](O)C3=C(C)[C@@H](OC(=O)[C@H](O)[C@@H](NC(=O)OC(C)(C)C)c4ccccc4)C[C@@](O)([C@@H](OC(=O)c4ccccc4)[C@H]21)C3(C)C [Docetaxel (Taxotere)] | 25.3% and 36.8% | 34.7% | 6.89% | 5.5% | 7.8% | 4.57% | 7.58% | 13.3%
COc1cc2c(=O)c3c(O)c([C@@H]4O[C@H](CO[C@@H]5OC[C@](O)(CO)[C@H]5O)[C@@H](O)[C@H](O)[C@H]4O)c(O)cc3oc2cc1O [Polygalaxanthone III] | 99.2% and 105% | 98% | 100% | 98.8% | 101% | 98.4% | 105% | 97.3%
O=C1C=C2C=C[C@@H](O)[C@H](O)[C@H]2O1 [Griffonilide] | 101% | 96.4% | 98.7% | 104% | 99.3% | 97.2% | 103% | 100%
CCS(=O)(=O)c1cccc(-c2cc(C(=O)NC3CCN(C)CC3)c(C)c3[nH]c4ncc(C)cc4c23)c1 | 29% and 32.2% | 21.9% | 11.9% | 7.33% | 2.91% | 2.2% | 4.55% | 11.1%
O=C(Cn1ccnc1[N+](=O)[O-])NCc1ccccc1 [Benznidazole] | 96.1% and 92.1% | 95.9% | 96.6% | 92.8% | 97.1% | 99.4% | 103% | 100%
O=C(NCC1(c2nc(-c3ccccc3)cs2)CCOCC1)c1cccc(-c2noc(C(F)(F)F)n2)c1 | 82.1% and 90.7% | 86.5% | 86.5% | 85.5% | 87.9% | 97.8% | 75.7% | 79.3%
CCOC(=O)CCNc1cc(N2CCc3ccccc3CC2)nc(-c2ccccn2)n1 | 26.1% and 28.9% | 27.6% | 25.8% | 27.4% | 30.4% | 24.4% | 28.8% | 25.8%
C=CC(=O)N1CC(=Cc2ccc([N+](=O)[O-])cc2)C(=O)C(=Cc2ccc([N+](=O)[O-])cc2)C1 | 15.9% and 2.27% | 9.63% | 3.16% | 1.15% | 0.72% | 0.74% | 2.08% | 1.27%
C=CC(C)(O)CCC=C(C)C (centres undefined) [Linalool] | 100% and 105% | 107% | 101% | 105% | 103% | 104% | 109% | 97.4%
C=CC(=O)Nc1cc(Nc2nccc(-c3cn(C)c4ccccc34)n2)c(OC)cc1N(C)CCN(C)C | 1.58% and 2.37% | 3.2% | 1.11% | 1.36% | 0.38% | 0.44% | 0.32% | 0.41%

SMILES | cell viability (K562; SRSF2 genotype: SRSF2 P95H/wt) | cell viability (K562; SRSF2 genotype: SRSF2 wt/wt) | cell viability (MARIMO; SRSF2 genotype: SRSF2 P95H/wt) | cell viability (MARIMO; SRSF2 genotype: SRSF2 wt/wt) | cell viability (MOLM14; SRSF2 genotype: SRSF2 P95H/wt) | cell viability (MOLM14; SRSF2 genotype: SRSF2 wt/wt) | cell viability (OCI-AML2; SRSF2 genotype: P95H/wt) | cell viability (OCI-AML2; SRSF2 genotype: wt/wt)
CCCCCCNC(=O)n1cc(F)c(=O)[nH]c1=O [Carmofur] | 96% and 94.6% | 82% | 74.1% | 81% | 42.2% | 27.3% | 57.9% | 58.3%
CCc1cc(Nc2nccc(-c3c(-c4ccc(OC)c(C(=O)Nc5c(F)cccc5F)c4)nc4ccccn34)n2)c(OC)cc1N1CCC(N2CCN(S(C)(=O)=O)CC2)CC1 | 88.6% and 96.3% | 97.3% | 106% | 108% | 105% | 100% | 93.9% | 98.7%
CCn1cc(C(=O)O)c(=O)c2cc(F)c(N3CCN(C)CC3)cc21 [Pefloxacin mesylate] | 97.5% and 101% | 96.6% | 105% | 100% | 100% | 103% | 109% | 115%
O=C(O)c1ccc(C=C2SC(=S)N(c3cccc(C(F)(F)F)c3)C2=O)cc1 | 94.1% and 97.2% | 95.1% | 94.3% | 105% | 90.2% | 99.7% | 95.5% | 97.9%
O=C(CCCCc1ccc2c(c1)OCO2)N1CCCCC1 [Tetrahydropiperine] | 91.7% and 93.2% | 97.2% | 88.6% | 102% | 89.8% | 93.9% | 85% | 88.3%
CC(=O)c1cc(O)ccc1O [2',5'-Dihydroxyacetophenone] | 90.6% and 97.4% | 97.7% | 94.6% | 87.5% | 103% | 97.6% | 94.7% | 101%
C=CC(=O)N1CCN(C(=O)CNc2cc(I)c(Cl)cc2O)CC1 [K-Ras(G12C) inhibitor 12] | 78.9% and 84.7% | 75.2% | 79.8% | 83.6% | 62.9% | 81.2% | 93.3% | 88.1%
NC(=S)N/N=C/c1ncccc1N [Triapine] | 75.8% and 77.5% | 76.5% | 20.1% | 15.3% | 6.66% | 1.54% | 13.1% | 15.1%
COc1cc(O)c(C(=O)Nc2nc(C(=O)NCCN(C(C)C)C(C)C)cs2)cc1OC [Acotiamide] | 101% and 97.3% | 107% | 98% | 108% | 97.5% | 106% | 94.1% | 101%
CCC1=C(C)CN(C(=O)NCCc2ccc(S(=O)(=O)NC(=O)N[C@H]3CC[C@H](C)CC3)cc2)C1=O [Glimepiride] | 101% and 82.6% | 93.7% | 91.7% | 116% | 94.6% | 92.4% | 97.3% | 105%
CCCCCCCCCCCCCCCc1cccc(O)c1C(=O)O [Anacardic Acid] | 88.9% and 86.6% | 84.8% | 81.7% | 86.7% | 86.3% | 82.9% | 87.5% | 83.5%
O=C(C[S+]([O-])Cc1ccco1)NC/C=C\COc1cc(CN2CCCCC2)ccn1 (centres undefined) [Lafutidine] | 104% and 105% | 102% | 104% | 104% | 96.9% | 101% | 105% | 108%
CN1CCC(=C2c3ccccc3CCn3c(C=O)cnc32)CC1 [Alcaftadine] | 102% and 104% | 100% | 100% | 94.7% | 99.7% | 99.4% | 109% | 97.4%
COc1ccc2cc(-c3nc(-c4ccc([S+](C)[O-])cc4)[nH]c3-c3ccncc3)ccc2c1 (centres undefined) [Tie2 kinase inhibitor] | 79% and 60.2% | 93.8% | 88.6% | 95.9% | 101% | 94.6% | 78.5% | 84.3%
C[C@@H](CN1CC(=O)NC(=O)C1)N1CC(=O)NC(=O)C1 [Dexrazoxane] | 113% and 103% | 110% | 88.2% | 96.9% | 89.8% | 97.9% | 96.8% | 99.9%
COc1cccc(-c2cc(NCc3ccc4c(c3)OCO4)nc(N)n2)c1 [Wnt agonist 1] | 9.55% and 31.1% | 26.2% | 8.72% | 9.19% | 7.29% | 4.03% | 11% | 13.1%
C[n+]1ccccc1C=NO [Pralidoxime Iodide] | 106% and 98.4% | 111% | 101% | 105% | 99.2% | 106% | 105% | 118%
NC1(C(=O)N[C@@H](CCO)c2ccc(Cl)cc2)CCN(c2ncnc3[nH]ccc23)CC1 | 82.6% and 83.6% | 79% | 66.6% | 67.1% | 28.5% | 33.3% | 59.8% | 55.8%
CCN(CC)CC(=O)Nc1c(C)cccc1C [Lidocaine hydrochloride] | 102% and 103% | 106% | 101% | 107% | 99.3% | 102% | 100% | 97.1%
Cc1cc(Nc2cc(CN3CCOCC3)c3nc(C)c(Cc4ccc(Cl)cc4F)n3n2)n[nH]1 | 88.8% and 88% | 84% | 73.1% | 110% | 19.7% | 16.5% | 34.7% | 53%
COc1cc2ncnc(Oc3ccc(CC(=O)Nc4cnn(C(C)C)c4)cc3)c2cc1OC | 74.8% and 98.4% | 72.4% | 113% | 107% | 16.1% | 14.1% | 36.1% | 42.4%
